The structures appear in SMILES notation. Inconclusive results are not listed. Active and inactive are the calls of the source. Unless noted, calls follow the shape of the dose curve; as a rule, active = well fitted curve in the direction sought with a large enough effect; inconclusive = small, poorly fitted or top-dose-only effect, or another doubt; inactive = no such curve, though single readings can be large; an effect the other way counts as inactive or inconclusive.

A short description of experiment [1]: Validation screen for small molecules that induce genotoxicity in human embryonic kidney (HEK293T) cells expressing luciferase-tagged ELG1 (AID 493106). Also: 0% is about no effect. The method in brief:
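ELG1-luciferase reporter readout (ONE-Glo, 30 min, room temperature) after 16 hr compound treatment at 37 °C of HEK293T cells at 2,000 per well. Rising luminescence flags genotoxic stress.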

The target of experiment [2] is ATPase family AAA domain-containing protein 5 (Homo sapiens) (UniProt Q96QE3). Description: Validation screen for small molecules that inhibit ELG1-dependent DNA repair in human embryonic kidney (HEK293T) cells expressing luciferase-tagged ELG1 (AID 493107).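 Also: series mostly up to about 46 µM; % is scaled to controls: 0 for no effect and ±100 for the full control effect; inhibitors lower the ELG1-luciferase luminescence signal; nearly all actives have a fitted effect of over 70% in size.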 Put shortly:
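Luciferase read-out, ONE-Glo, 30 min at room temperature, follows 16 h co-exposure at 37 C of compound and the DNA-damaging agent 5-fluorouridine. Cells: HEK293T with ELG1-luciferase fusion, 2,000 per well, DMSO as vehicle.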

Experiment [3] deals with Thyrotropin-releasing hormone receptor (Homo sapiens) (UniProt P34981). Description: qHTS for Small Molecule Agonists and Allosteric Enhancers of Human TRH Receptor: Validation Screen for Agonists (AID 493127;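 active = calcium activation more than 3 SD above the typical response in the agonist read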;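 also: intracellular calcium rise by fluo-8 fluorescence before TRH EC20 addition; 0% is about no effect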). The conditions noted are these: TRH receptor agonist cell assay; at 2 µM; stronger effect = higher value. Put shortly: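 Compound-evoked intracellular calcium release in fluo-8-loaded TRHR cells, read kinetically on FDSS (Ex 480/Em 530, 1 s/cycle) after 23 nL pintool transfer. Agonist phase preceded 10 nM TRH EC20 addition.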

Experiment [4] can be described thus: Nrf2 qHTS screen for inhibitors: Validation (AID 493153; active = well fitted inhibition curve with a large enough effect in the main read-out, with a control signal flat, not every such curve was filed as active). Conditions: viability change: measured here: cytotoxicity max response. Put shortly:
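Concentration-response on A549 ARE_Fluc reporter cells exposed 18-24 h at 37 C, 5% CO2. Cytotoxicity read first by CellTiter-Fluor fluorescence (Ex 405/Em 525), then Nrf2 inhibition by BugLite luminescence after 15 min.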
Background: qHTS replaces the single test concentration by a dilution series.

A short description of experiment [5]: qHTS for Inhibitors of Cell Surface uPA Generation: Validation Assay (AID 493164).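 Also: RAW 264.7 macrophage cells exposed to compound for 18 h; 0% is about no effect.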 Put shortly:
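ATP-Lite luminescence read-out: ATP remains high when uPA activity-dependent LF translocation into the cytoplasm is blocked. RAW 264.7 cells, 18 h compound exposure at 37 C; 7-point titration, 2.45 nM to 38.3 uM final.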

The target of experiment [6] is Galactokinase (Homo sapiens) (UniProt P51570). Description: qHTS Validation Assay for Inhibitors of Human Galactokinase (GALK) (AID 493189). Also: 0% is about no effect. The method in brief:
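GALK (5 nM) with 35 uM ATP and 100 uM galactose in HEPES pH 8.0 with MgCl2, NaCl, DTT and BSA. Reaction ran 1 h at room temperature. Residual ATP read by Kinase-Glo Plus luminescence.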

The nature of experiment [7]: Validation screen for small molecules that induce DNA re-replication in SW480 colon adenocarcinoma cells (AID 504364). Also: 0% is about no effect. Put shortly:
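Image-based DNA content read-out: Hoechst stain 40 min, total nuclear fluorescence intensity (ex 405 nm, em 500-530 nm) after 48 h compound exposure of 250 SW480 cells/well at 37 C, 5% CO2, versus DMSO vehicle.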

Experiment [8] concerns the target Peptidyl-prolyl cis-trans isomerase NIMA-interacting 1 (Homo sapiens) (UniProt Q13526). In words: qHTS Validation Assay to Find Inhibitors of Pin1 (AID 504536; active = well fitted inhibition curve with a large enough effect in the polarisation, with a control signal flat, not every such curve was filed as active; the % refers to the polarisation;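 also: 0% = full Pin1 enzyme wells and -100% = no-enzyme wells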). Put shortly:
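Fluorescence polarization competition: compounds (titration) displace HiFluor-488-labeled Pin1-1b peptide from Pin1 (0.3 uM final) in pH 7.5 HEPES buffer with DTT, 10 min at room temperature; %Activity normalized to no-enzyme wells, curves fitted.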

For experiment [9], the target named is Phosphoglycerate kinase, glycosomal (Trypanosoma brucei brucei) (UniProt P07378). In words: qHTS Validation Assay to Find Inhibitors of Phosphoglycerate Kinase (AID 504547).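 Also: control wells lack PGK and mark full inhibition.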 The method in brief:
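Compounds are pinned into the substrate/PGK mixture, and GAPDH (100nM final) is added to start the reaction by producing 1,3-BPG. After 60 minutes at room temperature, Kinase-Glo Plus is added and luminescence is measured 10 minutes later.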

Experiment [10] concerns the target phosphoglycerate mutase (Leishmania major) (UniProt Q4Q090). In words: qHTS Validation Assay to Find Inhibitors of Phosphoglycerate Mutase (AID 504548). Also: series mostly up to about 58 µM; % is scaled to controls: 0 for no effect and ±100 for the full control effect. Put shortly: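 Lm PGAM at 1.25 nM final with substrate in 100 mM TEA pH 7.6, 5 mM MgCl2, 0.01% Tween-20; 45 min at room temperature. Kinase-GloPlus added, 10 min, end-point luminescence read.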

Sequence of ATPase family AAA domain-containing protein 5 (Homo sapiens) (Q96QE3 whole entry, looked up, the tested form may be a part): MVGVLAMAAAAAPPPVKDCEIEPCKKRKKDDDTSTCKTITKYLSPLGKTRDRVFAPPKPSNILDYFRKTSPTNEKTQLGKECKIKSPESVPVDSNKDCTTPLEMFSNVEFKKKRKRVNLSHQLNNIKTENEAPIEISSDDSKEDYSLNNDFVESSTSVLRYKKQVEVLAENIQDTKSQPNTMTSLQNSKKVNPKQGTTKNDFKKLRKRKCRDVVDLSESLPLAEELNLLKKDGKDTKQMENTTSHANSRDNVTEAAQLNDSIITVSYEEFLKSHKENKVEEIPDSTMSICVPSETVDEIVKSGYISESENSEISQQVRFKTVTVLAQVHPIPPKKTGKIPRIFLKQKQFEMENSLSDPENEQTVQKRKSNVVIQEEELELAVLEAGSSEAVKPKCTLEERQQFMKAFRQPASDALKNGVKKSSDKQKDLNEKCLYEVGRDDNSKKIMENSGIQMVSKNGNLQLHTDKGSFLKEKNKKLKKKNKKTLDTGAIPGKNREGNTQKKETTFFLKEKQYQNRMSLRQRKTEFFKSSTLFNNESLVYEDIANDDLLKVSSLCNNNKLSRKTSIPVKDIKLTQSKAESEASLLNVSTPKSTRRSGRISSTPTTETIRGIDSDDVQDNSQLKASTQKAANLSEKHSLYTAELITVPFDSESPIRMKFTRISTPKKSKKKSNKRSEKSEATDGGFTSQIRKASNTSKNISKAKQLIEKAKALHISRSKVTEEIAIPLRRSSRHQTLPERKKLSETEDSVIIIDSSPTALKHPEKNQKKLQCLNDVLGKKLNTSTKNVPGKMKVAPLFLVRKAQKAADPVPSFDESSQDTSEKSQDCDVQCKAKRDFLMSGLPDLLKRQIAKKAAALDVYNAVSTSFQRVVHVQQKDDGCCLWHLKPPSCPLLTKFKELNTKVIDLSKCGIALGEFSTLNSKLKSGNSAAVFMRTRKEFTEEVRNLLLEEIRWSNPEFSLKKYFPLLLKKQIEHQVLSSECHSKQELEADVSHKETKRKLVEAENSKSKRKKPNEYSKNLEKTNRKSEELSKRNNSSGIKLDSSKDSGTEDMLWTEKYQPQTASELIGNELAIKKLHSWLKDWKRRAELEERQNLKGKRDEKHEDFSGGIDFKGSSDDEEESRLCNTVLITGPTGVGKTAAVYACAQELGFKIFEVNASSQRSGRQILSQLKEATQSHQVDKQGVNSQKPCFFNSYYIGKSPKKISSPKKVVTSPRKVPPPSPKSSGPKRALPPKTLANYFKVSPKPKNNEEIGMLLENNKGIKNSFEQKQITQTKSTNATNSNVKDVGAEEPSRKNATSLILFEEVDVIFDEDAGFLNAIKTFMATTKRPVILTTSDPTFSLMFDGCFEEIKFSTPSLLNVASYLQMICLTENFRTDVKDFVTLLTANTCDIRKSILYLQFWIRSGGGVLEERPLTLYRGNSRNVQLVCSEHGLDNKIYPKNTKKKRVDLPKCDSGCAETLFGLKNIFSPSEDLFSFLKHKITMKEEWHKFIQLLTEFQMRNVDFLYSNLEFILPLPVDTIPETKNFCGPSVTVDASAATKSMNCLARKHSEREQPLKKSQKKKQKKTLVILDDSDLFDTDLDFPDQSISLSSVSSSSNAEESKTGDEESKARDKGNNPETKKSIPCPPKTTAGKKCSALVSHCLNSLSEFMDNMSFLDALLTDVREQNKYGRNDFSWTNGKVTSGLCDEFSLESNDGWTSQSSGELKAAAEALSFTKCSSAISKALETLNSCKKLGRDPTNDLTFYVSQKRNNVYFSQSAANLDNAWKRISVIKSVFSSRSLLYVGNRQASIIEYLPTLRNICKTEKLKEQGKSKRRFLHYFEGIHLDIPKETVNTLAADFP
Sequence of Phosphoglycerate kinase, glycosomal (Trypanosoma brucei brucei) (P07378 whole entry, looked up): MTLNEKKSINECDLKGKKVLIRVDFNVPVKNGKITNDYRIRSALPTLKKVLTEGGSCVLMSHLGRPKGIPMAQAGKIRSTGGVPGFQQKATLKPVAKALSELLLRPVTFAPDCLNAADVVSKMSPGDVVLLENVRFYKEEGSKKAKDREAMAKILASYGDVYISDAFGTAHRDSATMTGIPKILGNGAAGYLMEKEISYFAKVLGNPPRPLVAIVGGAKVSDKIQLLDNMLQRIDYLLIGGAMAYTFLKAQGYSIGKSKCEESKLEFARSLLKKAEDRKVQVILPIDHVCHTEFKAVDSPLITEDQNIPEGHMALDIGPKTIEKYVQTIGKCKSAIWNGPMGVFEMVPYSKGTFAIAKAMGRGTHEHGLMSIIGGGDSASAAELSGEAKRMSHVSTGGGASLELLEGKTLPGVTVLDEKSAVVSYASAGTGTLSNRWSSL
Sequence of phosphoglycerate mutase (Leishmania major) (Q4Q090 1-553): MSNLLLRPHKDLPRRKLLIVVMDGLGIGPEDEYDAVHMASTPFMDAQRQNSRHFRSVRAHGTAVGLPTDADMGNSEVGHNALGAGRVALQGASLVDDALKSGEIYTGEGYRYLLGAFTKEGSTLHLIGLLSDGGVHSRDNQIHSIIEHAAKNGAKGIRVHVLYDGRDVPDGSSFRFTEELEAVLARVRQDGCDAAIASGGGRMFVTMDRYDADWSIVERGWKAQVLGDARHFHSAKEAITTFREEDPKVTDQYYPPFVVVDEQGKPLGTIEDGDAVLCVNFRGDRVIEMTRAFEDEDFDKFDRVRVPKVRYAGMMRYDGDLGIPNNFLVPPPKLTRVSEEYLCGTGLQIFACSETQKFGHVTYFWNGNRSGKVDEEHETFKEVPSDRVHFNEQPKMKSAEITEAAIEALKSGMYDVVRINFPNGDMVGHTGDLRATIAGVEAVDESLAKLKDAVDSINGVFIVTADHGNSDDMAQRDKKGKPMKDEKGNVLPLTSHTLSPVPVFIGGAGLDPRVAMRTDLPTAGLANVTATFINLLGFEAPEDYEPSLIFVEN
Sequence of Galactokinase (Homo sapiens) (P51570 whole entry, looked up): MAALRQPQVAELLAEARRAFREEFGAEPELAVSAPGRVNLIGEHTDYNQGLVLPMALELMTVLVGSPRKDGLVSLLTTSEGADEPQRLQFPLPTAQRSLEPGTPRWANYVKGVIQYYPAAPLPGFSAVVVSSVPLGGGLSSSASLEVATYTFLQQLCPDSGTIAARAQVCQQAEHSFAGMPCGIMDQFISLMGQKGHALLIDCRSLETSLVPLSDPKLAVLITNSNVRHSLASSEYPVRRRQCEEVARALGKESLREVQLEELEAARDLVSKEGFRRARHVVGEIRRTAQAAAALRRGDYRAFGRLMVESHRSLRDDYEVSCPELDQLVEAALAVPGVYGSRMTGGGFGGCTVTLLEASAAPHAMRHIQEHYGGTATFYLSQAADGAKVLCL
Sequence of Peptidyl-prolyl cis-trans isomerase NIMA-interacting 1 (Homo sapiens) (Q13526 whole entry, looked up): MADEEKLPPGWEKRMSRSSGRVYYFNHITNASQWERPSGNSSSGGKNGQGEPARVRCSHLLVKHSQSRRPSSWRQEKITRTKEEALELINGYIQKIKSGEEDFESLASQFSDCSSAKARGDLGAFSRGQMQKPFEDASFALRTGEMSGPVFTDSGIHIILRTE
Sequence of Thyrotropin-releasing hormone receptor (Homo sapiens) (P34981 whole entry, looked up): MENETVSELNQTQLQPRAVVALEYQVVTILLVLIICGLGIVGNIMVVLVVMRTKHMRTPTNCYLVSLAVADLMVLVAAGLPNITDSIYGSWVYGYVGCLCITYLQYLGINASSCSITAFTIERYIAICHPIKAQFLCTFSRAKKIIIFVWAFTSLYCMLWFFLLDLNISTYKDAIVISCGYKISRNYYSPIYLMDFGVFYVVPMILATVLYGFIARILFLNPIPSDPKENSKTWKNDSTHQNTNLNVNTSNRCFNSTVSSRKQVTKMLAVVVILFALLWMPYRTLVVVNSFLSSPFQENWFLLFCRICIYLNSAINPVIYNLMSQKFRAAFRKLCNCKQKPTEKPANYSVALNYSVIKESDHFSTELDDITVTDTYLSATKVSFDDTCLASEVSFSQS

On to `CC1=NN=C(c2ccc(N)cc2)c2cc3c(cc2C1)OCO3`, for which the result in experiment [1], in [4], in experiment [5], in experiment [6], in [7] and in [8] was inactive. The call in experiment [9] and in [10] was inactive. In addition, the Potency entry in experiment [2] is “inactive”. Besides, the activation in experiment [3] was 0.438% (inactive). Further, the viability change in experiment [4] is -4.5%.

On to `CCCN(CCC)[C@@H]1CCc2ccc(O)cc2C1`, for which the compound was classed as inactive in experiment [1], in experiment [4], in [5], in experiment [6], in experiment [7] and in experiment [9]. Moreover, the compound was called inactive in [10]. Also, the Potency result in experiment [2] is “inactive”. The activation in experiment [3] is 0.938% (inactive). The viability change in experiment [4] is 2.19%.

On to `S=C(NC1CCCCC1)N1CCC(c2cnc[nH]2)CC1`, for which the call in [1], in experiment [4], in experiment [5], in experiment [6], in [7] and in experiment [9] was inactive. The result in experiment [10] was inactive. For the same compound, the Potency entry in experiment [2] is “inactive”. Also, the activation in experiment [3] was 0.5% (inactive). The viability change in experiment [4] is -5.13%.

For `O=C1CCCN1CC#CCN1CCCC1`, the result in experiment [1], in experiment [4], in experiment [5], in [6], in experiment [7] and in experiment [9] was inactive. Also, in experiment [10], the result was inactive. Further, in experiment [2], the Potency result was “inactive”. In experiment [3], the activation is 3.06% (inactive). The viability change in [4] was determined as 3.92%.

Consider `CS(=N)(=O)CC[C@H](N)C(=O)O` (stereo partly drawn), for which the call in experiment [1], in experiment [4], in experiment [5], in experiment [6], in [7] and in experiment [8] was inactive. Besides, the call in [9] and in experiment [10] was inactive. Also, the Potency result in [2] is “inactive”. The activation in experiment [3] was 0.312% (inactive). The viability change in experiment [4] was 3.11%.

Take `NC1CC1c1ccccc1` (stereo not drawn): the result in experiment [1], in experiment [4], in [5], in [6], in experiment [7] and in experiment [9] was inactive. Further, the call in [10] was inactive. Besides, in experiment [2], the Potency result was “inactive”. Further, the activation in [3] was 1.44% (inactive). Moreover, the viability change in experiment [4] is -9.56%.

As to `C#CCOC(=O)C1=CCCN(C)C1`, the call in experiment [1], in experiment [4], in [5], in experiment [6], in experiment [7] and in experiment [9] was inactive. In addition, the compound was classed as inactive in experiment [10]. The Potency result in experiment [2] was “inactive”. The activation in experiment [3] is 3.19% (inactive). For the same compound, the viability change in experiment [4] was -2.85%.

On to `CC(=O)NCCc1c[nH]c2ccccc12`, for which the result in experiment [1], in [4], in experiment [5], in [6], in [7] and in experiment [9] was inactive. Moreover, the call in experiment [10] was inactive. Besides, in experiment [2], the Potency result is “inactive”. For the same compound, the activation in experiment [3] was 0.375% (inactive). The viability change in experiment [4] was 1%.

Turning to `Oc1ccc2c3c1O[C@H]1c4[nH]c5c(c4C[C@@]4(O)[C@@H](C2)N(CC2CC2)CC[C@]314)C[C@@]1(O)[C@H]2Cc3ccc(O)c4c3[C@@]1(CCN2CC1CC1)[C@H]5O4`, the call in [1], in experiment [4], in experiment [5], in experiment [6], in [7] and in experiment [8] was inactive. The compound was classed as inactive in experiment [9] and in experiment [10]. Moreover, the Potency entry in experiment [2] is “inactive”. For the same compound, the activation in experiment [3] was 0.625% (inactive). The viability change in [4] was determined as 0%.

For the compound `Cn1cnc(CCN)c1`, the compound was classed as inactive in experiment [1], in [4], in experiment [5], in experiment [6], in experiment [7] and in experiment [9]. Moreover, the call in experiment [10] was inactive. The Potency entry in experiment [2] was “inactive”. In addition, the activation in [3] is 0.562% (inactive). For the same compound, the viability change in experiment [4] was -10.2%.

For the compound `O=C(O)[C@@H]1CCN1`, the compound was classed as inactive in experiment [1], in [4], in experiment [5], in [6], in experiment [7] and in experiment [9]. Moreover, the compound was called inactive in experiment [10]. Besides, the Potency result in [2] is “inactive”. The activation in experiment [3] is 0.75% (inactive). Besides, the viability change in [4] amounted to 8.8%.

Turning to `CCCN1CCC[C@H](c2cccc(O)c2)C1`, the compound was classed as inactive in experiment [1], in [4], in experiment [5], in experiment [6], in [7] and in experiment [9]. Also, the call in experiment [10] was inactive. In addition, the Potency entry in [2] is “inactive”. The activation in experiment [3] is 2.19% (inactive). Also, in [4], the viability change is 1.24%.

The values are drawn from PubChem BioAssay (NCATS).
